Our source for the outcome and AC50 values is PubChem BioAssay (EPA / NIEHS).

Conditions in all cases: mRNA level, 48 h; actives raise or lower the signal
Read-out in one experiment: BCL2L11 (gene 10018)
Put plainly: LTEA_HepaRG_BCL2L11: Life Technologies and Expression Analysis (LTEA) Assay for Bcl-2 (BCL2L11) gene using HepaRG (AID 2283473). An outline of the steps:
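Read-out is BCL2L11 transcript level by qRT-PCR, normalized to three housekeeping genes and fitted bidirectionally against 0.5% DMSO vehicle. HepaRG cells received chemicals for 48 h in serum-free induction medium, 100 uM down in half-log dilutions.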

Read-out in experiment [1]: Apolipoprotein A-V (APOA5) gene, APOA5 (gene 116519)
The experiment in a line: LTEA_HepaRG_APOA5: Life Technologies and Expression Analysis (LTEA) Assay for Apolipoprotein A-V (APOA5) gene using HepaRG (AID 2283474). The method in brief: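 Readout is APOA5 transcript level by qRT-PCR on Fluidigm dynamic arrays, normalized to three housekeeping genes. HepaRG cultures received chemicals for 48 h at up to 100 uM (half-log steps, 0.5% DMSO), with gain or loss scored relative to DMSO.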

Read-out in experiment [2]: Apoptosis regulator Bcl-2 (Homo sapiens) (UniProt P10415)
The experiment in a line: LTEA_HepaRG_BCL2: Life Technologies and Expression Analysis (LTEA) Assay for Bcl-2 gene using HepaRG (AID 2283475). The method in brief:
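qRT-PCR of BCL2 transcript, normalized to three housekeeping genes (ACTB, GAPDH, POLR2A), after 48 h chemical exposure of HepaRG cells; concentrations top 100 uM with half-log dilutions, 0.5% DMSO vehicle, duplicates; changes up or down fitted relative to vehicle.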

Read-out in experiment [3]: Bcl-2 (BID) gene, BID (gene 637)
The experiment in a line: LTEA_HepaRG_BID: Life Technologies and Expression Analysis (LTEA) Assay for Bcl-2 (BID) gene using HepaRG (AID 2283476). The method in brief:
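Duplicate 48 h treatments of HepaRG cells in serum-free induction medium spanned 100 uM downward in half-log steps, 0.5% DMSO. Transcript change quantified by qRT-PCR against three housekeeping genes, fitted up or down versus DMSO.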

Read-out in another experiment: Caspase-3 (Homo sapiens) (UniProt P42574)
Put plainly: LTEA_HepaRG_CASP3: Life Technologies and Expression Analysis (LTEA) Assay for cysteine-aspartic acid protease (CASP3) using HepaRG (AID 2283477). The method in brief:
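Read-out is CASP3 mRNA level by TaqMan qRT-PCR in human HepaRG cells after 48 h chemical exposure. Eight half-log concentrations topping at 100 uM were tested in 0.5% DMSO; gain or loss was fitted relative to DMSO.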

Read-out in experiment [4]: Cytochrome P450 (CYP24A1), CYP24A1 (gene 1591)
The experiment in a line: LTEA_HepaRG_CYP24A1: Life Technologies and Expression Analysis (LTEA) Assay for Cytochrome P450 (CYP24A1) using HepaRG (AID 2283478). An outline of the steps: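 HepaRG, 48 h chemical exposure, 8-pt half-log CRC from 100 uM, 0.5% DMSO vehicle, duplicates. Endpoint: CYP24A1 mRNA by Fluidigm TaqMan qRT-PCR, normalized ACTB/GAPDH/POLR2A; gain/loss fit vs DMSO.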

Read-out in experiment [5]: Cytochrome P450 (CYP1A2), CYP1A2 (gene 1544)
The experiment in a line: LTEA_HepaRG_CYP1A2: Life Technologies and Expression Analysis (LTEA) Assay for Cytochrome P450 (CYP1A2) using HepaRG (AID 2283479). An outline of the steps:
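CYP1A2 transcript induction or loss, quantified by Fluidigm qRT-PCR against three housekeeping genes, was fitted bidirectionally against 0.5% DMSO controls. Human HepaRG cells received eight half-log concentrations from 100 uM over 48 h.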

Read-out in experiment [6]: cysteine-aspartic acid protease (CASP8), CASP8 (gene 841)
Put plainly: LTEA_HepaRG_CASP8: Life Technologies and Expression Analysis (LTEA) Assay for cysteine-aspartic acid protease (CASP8) using HepaRG (AID 2283480). An outline of the steps: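 CASP8 transcript measured by TaqMan qRT-PCR with ACTB/GAPDH/POLR2A normalization, after 48 h chemical exposure of HepaRG cells in serum-free induction medium. Eight concentrations, top 100 uM, half-log steps, 0.5% DMSO vehicle; fits in both directions versus DMSO.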

Read-out in experiment [7]: Cytochrome P450 (CYP2B6), CYP2B6 (gene 1555)
Put plainly: LTEA_HepaRG_CYP2B6: Life Technologies and Expression Analysis (LTEA) Assay for Cytochrome P450 (CYP2B6) using HepaRG (AID 2283481). An outline of the steps: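 HepaRG cells plated 48 h, switched to serum-free induction medium, then dosed 48 h (8 points, half-log from 100 uM, 0.5% DMSO). RNA isolated; CYP2B6 expression measured by qRT-PCR; gain or loss fitted relative to DMSO.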

Read-out in experiment [8]: Cytochrome P450 2C19 (Homo sapiens) (UniProt P33261)
Put plainly: LTEA_HepaRG_CYP2C19: Life Technologies and Expression Analysis (LTEA) Assay for CYP2C19 using HepaRG (AID 2283482). The method in brief: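 Transcript levels of CYP2C19 were quantified by qRT-PCR after HepaRG cells were treated for 48 hours with test chemicals up to 100 uM (eight half-log concentrations, 0.5% DMSO vehicle). Gain or loss of signal was fitted relative to DMSO.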

Read-out in another experiment: CYP2C9 (gene 1559)
Put plainly: LTEA_HepaRG_CYP2C9: Life Technologies and Expression Analysis (LTEA) Assay for CYP2C9 using HepaRG (AID 2283484). An outline of the steps:
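CYP2C9 transcript level, quantified by TaqMan qRT-PCR against three housekeeping genes, was fitted bidirectionally relative to 0.5% DMSO. HepaRG cultures were treated 48 h, in duplicate, at eight half-log concentrations topping at 100 uM.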

Read-out in another experiment: CYP2E1 (gene 1571)
The experiment in a line: LTEA_HepaRG_CYP2E1: Life Technologies and Expression Analysis (LTEA) Assay for CYP2E1 using HepaRG (AID 2283485). An outline of the steps:
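CYP2E1 transcript measured by Fluidigm qRT-PCR against three housekeeping genes in human HepaRG cells treated 48 h (top 100 uM, half-log steps, 0.5% DMSO vehicle). Gain or loss fitted relative to DMSO baseline.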

Read-out in the next experiment: CYP4A11 (gene 1579)
Put plainly: LTEA_HepaRG_CYP4A11: Life Technologies and Expression Analysis (LTEA) Assay for CYP4A11 using HepaRG (AID 2283486). An outline of the steps:
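HepaRG, 48 h chem exposure, 8 conc (100 uM top, half-log), 0.5% DMSO vehicle; qRT-PCR readout, housekeeping-gene normalized; bidirectional curve fit vs DMSO baseline.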

Read-out in experiment [9]: DNA damage-inducible transcript 3 (DDIT3), DDIT3 (gene 1649)
The experiment in a line: LTEA_HepaRG_DDIT3: Life Technologies and Expression Analysis (LTEA) Assay for DNA damage-inducible transcript 3 (DDIT3) using HepaRG (AID 2283488). An outline of the steps: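 DDIT3 transcript was quantified by qRT-PCR with ACTB/GAPDH/POLR2A normalization after 48 h chemical treatment of differentiated HepaRG cells in 0.5% DMSO. Dosing was eight-point, half-log, top 100 uM, duplicate wells. Curves fitted bidirectionally versus DMSO.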

Read-out in experiment [10]: Pro-epidermal growth factor (Homo sapiens) (UniProt P01133)
The experiment in a line: LTEA_HepaRG_EGF: Life Technologies and Expression Analysis (LTEA) Assay for Epidermal growth factor (EGF) using HepaRG (AID 2283489). The method in brief: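 HepaRG, 48 h dosing, 100 uM top, half-log x8, 0.5% DMSO. Readout: TaqMan qRT-PCR (Fluidigm array), housekeeping-normalized. Gain or loss of signal fit vs DMSO.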

Read-out in experiment [11]: Early growth response protein 1 (EGR1) transcription factor, EGR1 (gene 1958)
Put plainly: LTEA_HepaRG_EGR1: Life Technologies and Expression Analysis (LTEA) Assay for Early growth response protein 1 (EGR1) transcription factor using HepaRG (AID 2283490). An outline of the steps:
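EGR1 transcript levels quantified by qRT-PCR (Fluidigm arrays) against three housekeeping genes after 48 h chemical exposure of HepaRG cells. Eight-point half-log series topping at 100 uM, 0.5% DMSO vehicle, analyzed for gain or loss.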

Read-out in experiment [12]: Ezrin (EZR), EZR (gene 7430)
Put plainly: LTEA_HepaRG_EZR: Life Technologies and Expression Analysis (LTEA) Assay for Ezrin (EZR) using HepaRG (AID 2283491). The method in brief:
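Differentiated human HepaRG cells, 48 h after plating, were exposed in serum-free induction medium for 48 hours to eight half-log concentrations up to 100 uM in 0.5% DMSO. EZR mRNA was measured by TaqMan qRT-PCR, normalized to ACTB, GAPDH and POLR2A, and fitted bidirectionally against DMSO.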

Read-out in experiment [13]: Cytochrome P450 3A7 (Homo sapiens) (UniProt P24462)
Put plainly: LTEA_HepaRG_CYP3A7: Life Technologies and Expression Analysis (LTEA) Assay for CYP3A7 using HepaRG (AID 2283492). An outline of the steps: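 Human HepaRG liver cells, 48 h post-plating, switched to serum-free induction medium and exposed in duplicate for 48 h. Dosing: 100 uM top, half-log dilutions, 8 points, 0.5% DMSO vehicle. Read-out: CYP3A7 mRNA, gain or loss fitted against DMSO baseline.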

Read-out in experiment [14]: Cytochrome P450 3A4 (Homo sapiens) (UniProt P08684)
Put plainly: LTEA_HepaRG_CYP3A4: Life Technologies and Expression Analysis (LTEA) Assay for CYP3A4 using HepaRG (AID 2283487). An outline of the steps: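 Differentiated HepaRG cells in serum-free induction medium exposed in duplicate for 48 h to 8 half-log concentrations up to 100 uM in 0.5% DMSO. CYP3A4 mRNA measured by qRT-PCR normalized to ACTB, GAPDH and POLR2A; bidirectional fit versus DMSO.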

The source made the active and inactive calls. The calls were made as follows: active = hit-call score of the fitted dose curve at least 0.9, where 1 is the maximum; inactive = score below 0.9.

Chain of Apoptosis regulator Bcl-2 (Homo sapiens) (P10415 whole entry, looked up): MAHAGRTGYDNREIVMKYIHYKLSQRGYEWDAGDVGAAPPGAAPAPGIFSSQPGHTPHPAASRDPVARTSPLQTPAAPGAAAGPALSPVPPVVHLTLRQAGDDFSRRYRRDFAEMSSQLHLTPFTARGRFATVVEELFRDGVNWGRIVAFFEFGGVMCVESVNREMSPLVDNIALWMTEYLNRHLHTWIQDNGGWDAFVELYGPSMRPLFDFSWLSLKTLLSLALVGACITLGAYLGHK
Chain of Cytochrome P450 3A7 (Homo sapiens) (P24462 whole entry, looked up): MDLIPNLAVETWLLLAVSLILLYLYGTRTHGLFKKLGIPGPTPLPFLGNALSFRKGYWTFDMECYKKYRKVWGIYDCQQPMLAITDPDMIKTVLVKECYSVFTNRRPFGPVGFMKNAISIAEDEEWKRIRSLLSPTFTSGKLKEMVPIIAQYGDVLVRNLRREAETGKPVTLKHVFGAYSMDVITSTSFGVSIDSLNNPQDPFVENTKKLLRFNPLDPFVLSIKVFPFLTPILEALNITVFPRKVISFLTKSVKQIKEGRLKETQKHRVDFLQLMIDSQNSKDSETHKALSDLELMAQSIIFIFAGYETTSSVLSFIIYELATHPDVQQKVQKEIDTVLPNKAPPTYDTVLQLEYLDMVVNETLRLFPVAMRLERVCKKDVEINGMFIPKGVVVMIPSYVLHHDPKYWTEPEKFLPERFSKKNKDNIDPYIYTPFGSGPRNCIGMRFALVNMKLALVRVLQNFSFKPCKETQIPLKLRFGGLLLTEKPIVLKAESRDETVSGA
Chain of Cytochrome P450 2C19 (Homo sapiens) (P33261 whole entry, looked up): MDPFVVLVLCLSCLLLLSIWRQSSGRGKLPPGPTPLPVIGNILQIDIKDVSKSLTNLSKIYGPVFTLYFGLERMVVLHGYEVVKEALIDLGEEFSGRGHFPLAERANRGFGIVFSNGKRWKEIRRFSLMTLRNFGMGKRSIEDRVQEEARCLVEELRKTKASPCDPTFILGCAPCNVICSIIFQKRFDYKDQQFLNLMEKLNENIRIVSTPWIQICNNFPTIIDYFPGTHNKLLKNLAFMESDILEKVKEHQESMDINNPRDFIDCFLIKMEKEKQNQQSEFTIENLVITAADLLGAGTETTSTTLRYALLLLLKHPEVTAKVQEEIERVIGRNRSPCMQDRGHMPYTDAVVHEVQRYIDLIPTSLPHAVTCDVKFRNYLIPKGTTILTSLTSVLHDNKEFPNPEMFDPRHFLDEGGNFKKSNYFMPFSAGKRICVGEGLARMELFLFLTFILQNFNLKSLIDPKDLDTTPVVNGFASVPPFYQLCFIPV
Chain of Caspase-3 (Homo sapiens) (P42574 whole entry, looked up): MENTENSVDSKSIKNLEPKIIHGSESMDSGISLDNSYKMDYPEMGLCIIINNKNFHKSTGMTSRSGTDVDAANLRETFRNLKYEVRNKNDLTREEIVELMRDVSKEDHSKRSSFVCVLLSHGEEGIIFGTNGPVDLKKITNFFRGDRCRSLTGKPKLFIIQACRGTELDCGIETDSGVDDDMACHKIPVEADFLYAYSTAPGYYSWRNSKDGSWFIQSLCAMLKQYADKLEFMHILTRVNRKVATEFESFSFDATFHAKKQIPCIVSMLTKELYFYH
Chain of Cytochrome P450 3A4 (Homo sapiens) (P08684 whole entry, looked up): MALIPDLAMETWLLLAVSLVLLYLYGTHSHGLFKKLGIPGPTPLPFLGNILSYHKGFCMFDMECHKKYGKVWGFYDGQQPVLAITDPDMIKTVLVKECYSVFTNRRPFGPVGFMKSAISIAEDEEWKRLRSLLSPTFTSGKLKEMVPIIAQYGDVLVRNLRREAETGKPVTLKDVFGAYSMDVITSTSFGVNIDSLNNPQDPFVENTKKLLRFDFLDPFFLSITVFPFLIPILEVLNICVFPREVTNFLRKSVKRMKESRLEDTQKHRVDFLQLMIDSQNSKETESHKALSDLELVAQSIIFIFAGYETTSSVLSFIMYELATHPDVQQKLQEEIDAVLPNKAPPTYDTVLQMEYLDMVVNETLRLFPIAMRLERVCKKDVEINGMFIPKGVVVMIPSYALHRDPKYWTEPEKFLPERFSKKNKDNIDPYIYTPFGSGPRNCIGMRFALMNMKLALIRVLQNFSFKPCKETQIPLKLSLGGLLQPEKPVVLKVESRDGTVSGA

Consider `CCCCCCCCn1sccc1=O`, for which the call (in the experiment with BCL2L11 (gene 10018); in experiment [2]; in [3]; with Caspase-3 (Homo sapiens); in experiment [4]; in experiment [5]) was inactive. In addition, the result in [6], in experiment [9], in experiment [10], in experiment [11] and in experiment [12] was inactive. Also, the concentration at half-maximal activity (AC50) in [1] was 82.9 µM (active); in experiment [7], 87 µM (active); in experiment [8], 81.8 µM (active); in the experiment with CYP2C9 (gene 1559), 85.3 µM (active); with CYP2E1 (gene 1571) it was 84.2 µM (active); in the experiment with CYP4A11 (gene 1579), 91.1 µM (active). Also, the AC50 in [13] is 89.1 µM (active).

Turning to `CC(C)(C)OOC(C)(C)CCC(C)(C)OOC(C)(C)C`, the result (in the experiment with BCL2L11 (gene 10018); in experiment [1]; in experiment [2]; in experiment [4]; in experiment [5]; in experiment [7]) was inactive. Moreover, the result (in experiment [8]; with CYP2C9 (gene 1559); in the experiment with CYP2E1 (gene 1571); in the experiment with CYP4A11 (gene 1579); in [14]; in experiment [9]) was inactive. Also, the result in [10], in experiment [11], in experiment [12] and in [13] was inactive.

Take `CN(C)c1ccc(C(=O)c2ccc(N(C)C)cc2)cc1`: the molecule was classed as inactive (in the experiment with BCL2L11 (gene 10018); in experiment [1]; in experiment [3]; with Caspase-3 (Homo sapiens); in experiment [4]; in [6]). Further, the call (in experiment [8]; with CYP2C9 (gene 1559); in [9]; in experiment [10]; in [11]; in experiment [12]) was inactive. In addition, the call in experiment [13] was inactive. In addition, the AC50 in experiment [2] was 8.06 µM (active); in experiment [5], 12.1 µM (active); in [7], 12.2 µM (active); with CYP2E1 (gene 1571) it was 50 µM (active); with CYP4A11 (gene 1579), 50 µM (active).

What is called AC50 is the midpoint of the concentration-response curve, whichever way the signal moves.
